Compound activity as filed in PubChem BioAssay.
USP8 block – inhibitors of human USP8 deubiquitinase; AID 1645853; 4.2% of 47,000 active; P40818; inhibition, % at 20 µM; purified USP8, Ub-rhodamine cleavage fluorescence, 30 min
USP30 inh – human USP30 deubiquitinase inhibition; Q70CQ3; purified USP30, Ub-rhodamine cleavage fluorescence; inhibition, % at 25 µM; 5.3% of 47,000 active
USP17 block – human USP17-like deubiquitinase inhibition. inhibition, % at 50 µM. purified USP17, Ub-rhodamine cleavage fluorescence, 3 h. A8MUK1. AID 1645855. 6.5% of 47,000 active
Target sequence (A8MUK1 whole entry, looked up): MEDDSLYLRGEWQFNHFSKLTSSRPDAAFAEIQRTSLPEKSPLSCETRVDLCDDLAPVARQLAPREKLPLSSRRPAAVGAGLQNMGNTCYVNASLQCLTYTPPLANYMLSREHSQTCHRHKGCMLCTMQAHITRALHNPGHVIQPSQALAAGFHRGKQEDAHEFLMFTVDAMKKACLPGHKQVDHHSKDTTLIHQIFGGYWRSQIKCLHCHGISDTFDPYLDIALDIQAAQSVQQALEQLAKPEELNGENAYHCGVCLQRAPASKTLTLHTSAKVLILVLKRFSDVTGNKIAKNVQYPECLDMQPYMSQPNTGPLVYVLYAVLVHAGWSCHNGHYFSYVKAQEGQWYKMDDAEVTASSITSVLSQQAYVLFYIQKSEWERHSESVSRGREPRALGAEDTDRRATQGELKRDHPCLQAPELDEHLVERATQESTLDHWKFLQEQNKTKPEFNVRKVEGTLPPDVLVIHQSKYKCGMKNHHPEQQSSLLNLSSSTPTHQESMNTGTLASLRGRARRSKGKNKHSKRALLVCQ
USP28 inh – blocks human USP28 ubiquitin-rhodamine cleavage | Q96RU2 | AID 1645857 | 3% of 47,000 active | inhibition, % at 25 µM | purified USP28, Ub-rhodamine cleavage fluorescence, 30 min
* = called active by the depositor; i = inactive; x = no result given. In the library only some 13% were active in any assay of this set; here they are far more common. Rule as the data show it: active = inhibition above about 30%; inactive = the rest.

SMILES	USP8 block	USP30 inh	USP17 block	USP28 inh
CC1Cc2ccccc2N1C(=O)Cc1csc(NC(=O)c2ccc(=O)[nH]c2)n1 (configuration not stated)	47*	-135	23	-34
Cc1ccc(C(=O)Nc2cc3c4c(c2)C(C)C(=O)N4CCC3)cc1 (configuration not stated)	-15	-93	-32	25
CCc1c(Cl)c(O)c(Cl)c(O)c1C(=O)O[C@H]1C(C)O[C@@H](OC/C2=C\C=C\CC(O)/C(C)=C/C(CC)C(O[C@@H]3OC(C)(C)[C@H](O)C(OC(=O)C(C)C)[C@@H]3O)/C(C)=C/C(C)=C/CC(C(C)O)OC2=O)[C@@H](OC)C1O (some centres not stated)	2	91*	2	85*
Cc1cccc(C(=O)OCC(=O)Nc2ccc3[nH]c(=O)[nH]c3c2)c1	52*	77*	57*	48*
O=C(c1c(F)cccc1F)N1CCN(C(=O)c2cnn3ccccc23)CC1	26	31*	17	14
CCCc1nc2c(sc3nc4c(cc32)COC(C)(C)C4)c(=O)n1CC(=O)Nc1ccccc1C	-1	0	62*	2
CC(C)[C@@H]1NC(=O)N(c2ccc3nc(-c4ccncc4)oc3c2)C1=O	15	15	5	5
Cc1ccc(N(CC(=O)N2CCCc3ccccc32)S(=O)(=O)c2ccc3c(c2)OCCO3)cc1	15	32*	7	13
Cc1c2oc3c(C)ccc(C(=O)NC4C(=O)N[C@@H](C(C)C)C(=O)N5CCCC5C(=O)N(C)CC(=O)N(C)C(C(C)C)C(=O)OC4C)c3nc-2c(C(=O)NC2C(=O)N[C@H](C(C)C)C(=O)N3CCCC3C(=O)N(C)CC(=O)N(C)C(C(C)C)C(=O)OC2C)c(N)c1=O (some centres not stated)	17	-112	62*	-11
O=C(CCc1nnc2n(Cc3ccccc3)c(=O)c3ccccc3n12)N1CCCC1	0	17	6	7
CCN1C(=O)c2cccnc2Sc2cc(NC(=O)Cc3cccc(F)c3)ccc21	-1	-38	-7	-8
COCCCNC(=O)c1ccc(Cn2c(=O)c3ccccc3n(CC(=O)Nc3ccc(OC)cc3)c2=O)cc1	6	6	67*	5
CCOc1nccnc1NC1CCN(C(=O)c2ccc(C#N)cc2)CC1	11	20	13	13
COc1cccc(CNC(=O)c2sc(-c3ccc(OC)c(OC)c3)nc2C)c1	12	13	45*	12
CC1(C)CC(=O)C2=C(C1)Nc1ccccc1N(C(=O)Cc1ccccc1)C2c1ccc(Cl)cc1 (configuration not stated)	2	29	49*	19
O=C(Nc1ccc(S(=O)(=O)NC2=NCCCCC2)cc1)c1ccccc1	-5	-25	0	-15
COc1ccc(Cl)cc1C(=O)Nc1cnc(N2CCOCC2)nc1	-15	-15	x	-16
Cc1ccc(NC(=O)c2cccc(-n3cnnn3)c2)cc1	6	15	11	6
CCOC(=O)N1CCN(S(=O)(=O)c2cc(C(=O)Nc3ccc(F)c(F)c3)ccc2F)CC1	7	2	1	2
CC(NC(=O)c1ccccc1)c1nc2ccccc2n1CC(=O)NC1CCCCC1 (configuration not stated)	65*	39*	39*	8
CC(=O)c1ccc(N2CCN(C(=O)c3ccc(-c4noc(C)n4)cc3)CC2)cc1	5	1	0	0
COc1ccc(CC(=O)Nc2c(NCc3ccccc3)c3ccccc3oc2=O)cc1	91*	75*	85*	34*
COc1cccc(NC(=O)c2ccc(-c3csc(C)n3)cc2)c1	-10	7	8	60*
Cc1ccc(Cn2c(=O)n(CCC(=O)NCCc3ccccc3)c(=O)c3ccccc32)cc1	34*	63*	46*	30
C[C@H]1CN(C(=O)NCc2ccc(F)cc2)C[C@@H]1c1nc(-c2ccccc2)no1	5	7	3	14
SMILES	USP8 block	USP30 inh	USP17 block	USP28 inh
Cc1ccc(-c2cc(C(=O)Nc3ccc4c(c3)OCCO4)c3ccccc3n2)o1	28	-41	39*	7
O=c1[nH]c2ccccc2c(=O)n1CCc1nc(-c2ccncc2)no1	3	7	-11	-6
O=C(C[C@@H]1CCN2C[C@@H]1CCCOc1ccccc1CN(C(=O)COc1ccccc1)CC2=O)N1CCOCC1	-1	79*	71*	55*
COc1cccc(N2CCN(C(=O)CCn3cnc4ccccc4c3=O)CC2)c1	-5	10	-1	0
CC(=O)c1cccc(S(=O)(=O)N(Cc2ccccc2)Cc2ccccc2)c1	27	11	16	20
Cc1cc(C)cc(-n2ccn3c(CCC(=O)Nc4cccc(F)c4)nnc3c2=O)c1	-20	-9	1	-7
COc1ccc(N2CCN(c3ccc(Cl)cc3[N+](=O)[O-])CC2)cc1	33*	-23	13	-8
COCCN1C(=O)c2ccc(-c3ccco3)n2CC1(C)C(=O)NC1CCC(C)CC1 (configuration not stated)	-12	-170	-44	-40
CCOC(=O)c1[nH]c2c(c1Cc1ccccc1OC)C(=O)CC(C)(C)C2	2	x	37*	x
O=C(CSc1nc2ccccc2n1S(=O)(=O)c1ccc(Br)cc1)Nc1ccc(Br)cc1F	14	0	34*	27
COc1ccc(COc2ccc(-n3cnnn3)cc2)cc1F	-4	-29	-7	-8
CC(NCC(=O)Nc1cc(S(=O)(=O)N2CCCCCC2)ccc1Cl)c1ccccc1 (configuration not stated)	6	43*	18	17
COc1ccccc1NC(=O)N1CCC2(CC1)Nc1ccccc1-n1cccc12	-132	-16	-12	2
CCOC(=O)C(Cc1ccccc1)C(=O)Nc1ccccc1C (configuration not stated)	10	18	0	9
COc1cc(O)c2c(O)c3c(cc2c1)CC(C)OC3=O (configuration not stated)	29	-56	75*	64*
CN1CCc2nc(NC(=O)COc3ccccc3Cc3ccccc3)sc2C1	-10	-124	-33	-13
CCc1cc(Nc2cc(F)cc(F)c2)n2nc(-c3cccnc3)nc2n1	-53	-14	x	-17
O=C(C[C@@H]1CCN2C[C@@H]1CCCOc1ccccc1CN(C(=O)c1cccnc1)CC2=O)N1CCOCC1	19	92*	78*	86*
Cc1oc(-c2[nH]ncc2C(=O)N2CCCC2)cc1S(=O)(=O)Nc1cccc(Cl)c1	-58	-73	-22	0
CCOc1ccc(S(=O)(=O)Nc2ccccc2C(=O)N2CCC(C)CC2)cc1	-8	7	-3	-2
Cc1ccc(C(O)Cn2cc(C(=O)Nc3cccc(C)c3)nn2)cc1 (configuration not stated)	7	x	80*	x
Cc1ccc(CS(=O)(=O)c2cn(CC(=O)N3CCCc4ccccc43)c3ccccc23)cc1	22	-67	-45	-13
CCn1c(CNS(=O)(=O)c2ccc(Br)cc2)nnc1SCc1cccc(F)c1	-11	0	-6	0
COC(=O)C1CCN(C(=O)CC[C@H]2CNC(=O)[C@@H]3[C@@H](CCN3Cc3cccc(Cl)c3)N2C)CC1	0	1	-12	-8
CCOc1ccc(CCNC(=O)c2cccc3c2C(=O)N(CCOC)C3)cc1OCC	-8	-9	-16	53*
O=C(NCc1cccnc1)c1c2c(NCC3CC3)ncnc2n2ccccc12	68*	-108	31*	-30
O=C(CNCc1cccc(Cl)c1)N1CCc2ccccc2C1	72*	3	46*	7
Cc1ccc(-c2noc(-c3c(O)c4ccccc4[nH]c3=O)n2)cc1	-1	15	1	0
CC(C)CCNC(=O)C1(C)CCC(=O)N1CCCc1ccccc1 (configuration not stated)	0	13	3	8
